Measured values: PubChem BioAssay (NCI)
This is part of a sample that, as a whole, favours compounds with a hit. Of some 83,000 tested, about 20% had one in any assay.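 Note: values are percent growth. 100 is the growth of untreated cells, values between 100 and 0 indicate rising inhibition; between -100 and 0 indicates cell death.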 Values without a mark were called inactive. Activity calls are given as the source filed them.

What follows are molecules tested on U251 CNS (assay: NCI-60 one-dose screen, 48 h (100 = growth as untreated, 0 = no growth, -100 = all killed)). Settings: 10 µM.
Protocol: Growth inhibition of the U251 human tumor cell line is measured as a screen for anti-cancer activity. Cells are grown in 96 well plates and exposed to the test compound for 48 hours. Compounds are tested at a single concentration, which is 10^-5 M for most compounds. The reported endpoint is percent growth (GI% or GIPRCNT), where numbers from 0 - 100% represent growth inhibition, and numbers from -100% - 0 represent cell death. For example, a value of 40 represents 60% growth inhibition. A value of 0 means no net growth occurred over the course of the experiment. A value of -40 indicates 40% of cells at the beginning of the experiment died by the end of the experiment. A value of -100 means all cells are dead at the end of the experiment.
NCI-60 Human Tumor Cell Lines Screen was performed using the standard one-dose NCI protocol, which is described in more detail at https://dtp.cancer.gov/discovery_development/nci-60/default.htm.
Compounds with GIPRCNT values below 10 were considered active. Activity score was based on GIPRCNT using the following formula: […]
Score is 0 for GIPRCNT values of 100 or above, 50 for GIPRCNT values of 0, and 100 for GIPRCNT values of -100.

| SMILES | growth |
| --- | --- |
| CN(C)c1ccc(/C=C/c2nc3ccccc3c(=O)n2CC(=O)Nc2ccc(Cl)cc2)cc1 | 39.7% |
| CN1CCN(c2ccc(Nc3nc(NCCCNC(=O)c4ccc(Cl)cc4)c4sccc4n3)cc2)CC1 | 44.6% |
| O=C1NC(=NC23CC4CC(CC(C4)C2)C3)N/C1=C\c1ccc2ncsc2c1 | 10.2% |
| CN1C(=O)N(C)C2SC(N/N=C/c3ccccc3F)=NC21 (stereo not given) | 51.2% |
| COc1ccc(NC(=O)Cn2c(/C=C/c3ccc(N(C)C)cc3)nc3ccccc3c2=O)cc1 | 23% |
| CCCCCCCCCCCCCCCCCCCC(=O)NCCc1c[nH]c2ccc(OC(=O)CCCC(=O)OCCOOCCOOCCOOCCOOCCOOCCOOCCOOCCOOCCOOCCOOCCOOCCOC)cc12 | -31.3% (active) |
| O=C(c1ccc(O)cc1)C1[C@H](c2ccccc2Br)[C@@H](c2ccccc2)NC12C(=O)Nc1ccc(Cl)cc12 (stereo not given in full) | -31.9% (active) |
| COc1ccc(N2N=C(c3ccc4c(c3)OCCO4)CC2c2cccc(NC(=O)CCCNS(=O)(=O)c3ccc(F)cc3)c2)cc1 (stereo not given) | 75.4% |
| O=C(Nc1ccc(OCc2ccccc2)cc1)Nc1ccc(Cl)c(C(F)(F)F)c1 | -10.2% (active) |
| O=C1Nc2ccc(Cl)cc2/C1=C/c1ccc(OCc2ccccn2)cc1 | 23.7% |
| CCOC(=O)N/C(=C1/OCCN1C)[P+](c1ccccc1)(c1ccccc1)c1ccccc1 | 66.3% |
| CC(=O)Nc1nc(-c2ccc(N3CCN(C)CC3)c(NS(=O)(=O)c3cccc4c(N(C)C)cccc34)c2)cs1 | 28.1% |
| COc1ccc(N(C)c2cc(C#N)nc3ccccc23)cc1/C=C/C(=O)NO | -51% (active) |
| Clc1ccc(/C=N/Nc2ncnc3sc4c(c23)CCN(Cc2ccccc2)C4)cc1 | -83.8% (active) |
| O=c1[nH]c2ccccc2cc1CSc1ccc(Nc2nccc(-c3ccc(C(F)(F)F)cc3)n2)cc1 | -26.4% (active) |
| COc1cccc2nc(Nc3ccc(F)c(NC(=O)c4ccc(CN5CCN(C)CC5)c(C(F)(F)F)c4)c3)ccc12 | -42.7% (active) |
| CC(=C(c1ccc(OCCCN(C)C)cc1)c1ccc(OCCCN(C)C)cc1)c1ccccc1 | -86.1% (active) |
| Cc1ccc(/C(CSc2nnc(-c3c[nH]c4ccccc34)n2-c2ccccc2)=N/O)cc1 | 10.4% |
| COc1cccc(/C=C2\N=C(C)N(CCc3ccc(S(N)(=O)=O)cc3)C2=O)c1 | 99.9% |
| C=C(C)[C@@H]1CC[C@]2(COP(=O)(OCC)OCC)CC[C@]3(C)[C@H](CC[C@@H]4[C@@](C)(CCCN)[C@H](C(=C)C)CC[C@]43C)[C@@H]12 | 21% |

| SMILES | growth |
| --- | --- |
| Cn1c(O)c(N=Nc2nc(-c3cc4ccccc4oc3=O)cs2)c2cc(Br)ccc21 | 21.3% |
| CC(=O)c1ccc(Nc2nc(SCCC(C)C)nc(-c3ccc(F)cc3)c2C#N)cc1 | 2.09% (active) |
| O=C(c1ccc(Cl)cc1)C1[C@H](c2ccccc2Br)[C@@H](c2ccccc2)NC12C(=O)Nc1ccc(Cl)cc12 (stereo not given in full) | 6.14% (active) |
| CC(C)C1=C[C@@]23CC[C@@H]4[C@](C)(CCC[C@]4(C)C(=O)NCc4ccccc4)[C@H]2C[C@@H]1[C@H]1C(=O)CCC(=O)[C@H]13 | 67% |
| COc1ccc(-c2cc(C(=O)N=Nc3c(O)[nH]c4ccc(Br)cc34)c3ccccc3n2)cc1 | -67.7% (active) |
| CN1CCN(c2ccc(Nc3nc(NCCCNC(=O)C4CCCCC4)c4sccc4n3)cc2)CC1 | 17.1% |
| COc1cc2oc(-c3cccc(C(=O)Nc4ccc(Cl)cc4)c3)cc(=O)c2c(OCCNC(=O)CNC(=O)OC(C)(C)C)c1OC | 74.8% |
| COc1ccccc1[C@H]1C(C(=O)c2ccc(O)cc2)C2(N[C@@H]1c1ccccc1)C(=O)Nc1ccc(Br)cc12 (stereo not given in full) | 26.1% |
| Cc1ccc(C(=O)Nc2ccc(-n3c(C)nc4c(cnn4-c4ccccc4)c3=O)cc2)cc1 | 90% |
| Cc1cc(=O)oc2cc(OCCCCOc3ccc(/C=C/C(=O)Nc4ccccc4[N+](=O)[O-])cc3)ccc12 | 106% |
| COc1ccc(C=CC(=O)c2ccc(-n3c(C)nc4c(cnn4-c4ccccc4)c3=O)cc2)cc1 | 74.1% |
| Nc1cccnc1/C=N/NC(=S)NCCNC(=O)c1ccc(-n2nc(-c3ccccc3O)nc2-c2ccccc2O)cc1 | 12.4% |
| COc1ccc2cc([C@H](C)C(=O)NCc3ccccc3)ccc2c1 | 25% |
| Cc1cccc(NC(=O)CSc2nc3ccc(F)cc3c(=O)n2-c2ccc(Cl)cc2)c1C | 48.8% |
| Cc1ccc(C(C)C)cc1NC(=O)c1ccccc1O | 41% |
| CCN1CCN(c2ccc(NC(=O)Nc3ccc(-c4cc(C(=O)NC)c5ncccc5n4)cc3)cc2C(F)(F)F)CC1 | -96.3% (active) |
| CC(=O)C1=C(C)NC(SCC(=O)Nc2ccc(S(=O)(=O)Nc3cc(C)on3)cc2)=NC1c1ccccc1 (stereo not given) | 103% |
| C/C(=N\N=C\c1ccc(Cl)c([N+](=O)[O-])c1)c1ccc2c(c1)Nc1ccccc1S2 | -35% (active) |
| OCc1[nH]nc2cc(Nc3ncc4ccc(Br)c(OC5CCC(O)CC5)c4n3)ccc12 (stereo not given) | 8.55% (active) |
| COc1cc2c(cc1OC)/C(=C\c1sc(Nc3ccc(O)cc3)nc1O)C(C(=O)O)=N2 | 18.6% |
